Test results from paper PMC4336329 (PLoS ONE, 2015).
The campaign covered roughly 310,000 compounds. About 14,000 (4.5%) showed an effect of 50% or more. The effect is printed as a negative number. Many of the other results were omitted from the sample, so strong results are more common in it than they were.

molecular target: human ether-à-go-go-related gene (hERG) potassium channel (human, UniProt Q12809); experiment: primary screen, population patch clamp on CHO cells stably expressing hERG; higher = less effect of the substance
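Further: peak tail current of the secondary pulse compared with the same well before compound.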

human ether-à-go-go-related gene (hERG) potassium channel, sequence (Q12809 whole entry, looked up): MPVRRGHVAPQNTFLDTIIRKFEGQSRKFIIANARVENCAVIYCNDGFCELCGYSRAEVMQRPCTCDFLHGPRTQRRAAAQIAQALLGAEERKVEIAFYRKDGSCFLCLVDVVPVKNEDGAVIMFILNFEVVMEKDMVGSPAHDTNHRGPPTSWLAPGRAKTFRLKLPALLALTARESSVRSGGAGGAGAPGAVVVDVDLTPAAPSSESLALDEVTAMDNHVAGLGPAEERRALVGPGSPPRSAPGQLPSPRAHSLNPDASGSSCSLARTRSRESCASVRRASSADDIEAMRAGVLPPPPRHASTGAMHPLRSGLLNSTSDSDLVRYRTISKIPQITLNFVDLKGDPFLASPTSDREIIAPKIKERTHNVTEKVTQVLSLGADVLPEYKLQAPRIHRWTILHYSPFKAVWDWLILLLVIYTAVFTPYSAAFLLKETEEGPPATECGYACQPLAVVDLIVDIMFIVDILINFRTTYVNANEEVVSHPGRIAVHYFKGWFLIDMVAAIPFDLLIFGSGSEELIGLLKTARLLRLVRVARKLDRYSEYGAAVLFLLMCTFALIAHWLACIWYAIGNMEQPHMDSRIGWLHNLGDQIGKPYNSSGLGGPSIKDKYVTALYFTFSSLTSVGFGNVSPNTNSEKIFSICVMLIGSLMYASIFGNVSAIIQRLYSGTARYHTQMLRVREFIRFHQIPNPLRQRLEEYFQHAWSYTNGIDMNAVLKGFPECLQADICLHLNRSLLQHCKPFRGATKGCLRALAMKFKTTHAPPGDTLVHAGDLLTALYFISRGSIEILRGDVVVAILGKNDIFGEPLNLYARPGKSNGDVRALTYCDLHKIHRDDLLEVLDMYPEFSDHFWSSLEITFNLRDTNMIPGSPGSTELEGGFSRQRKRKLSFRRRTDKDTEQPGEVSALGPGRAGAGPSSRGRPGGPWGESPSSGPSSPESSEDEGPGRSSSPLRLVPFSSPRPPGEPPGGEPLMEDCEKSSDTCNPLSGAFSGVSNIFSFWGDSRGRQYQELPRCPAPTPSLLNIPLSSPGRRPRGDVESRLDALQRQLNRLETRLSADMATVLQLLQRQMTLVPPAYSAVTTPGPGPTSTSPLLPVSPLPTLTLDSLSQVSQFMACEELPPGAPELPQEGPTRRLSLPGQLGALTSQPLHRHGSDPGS

| Structure (SMILES) | hERG current change (%, negative = inhibition) at 10uM [%] |
| --- | --- |
| CC(NC(=S)NCCc1ccccc1)C(c1cccs1)N1CCN(C)CC1 (stereo not shown) | -35.7 |
| CN1C2CCC1CC(NC(=O)CSCc1ccc(Cl)cc1Cl)C2 (stereo not shown) | -57.4 |
| Cl.Nc1nonc1C(=O)NCCNCc1c(OCc2ccccc2F)ccc2ccccc12 | -11.9 |
| COCCn1c(SCC(=O)Nc2ccc(Cl)cn2)nc2ccccc21 | -32.1 |
| O=C(COC(=O)CNC(=O)c1cccc(Br)c1)Nc1nnc(-c2ccccc2)o1 | -0.546 |
| O=C(CSc1nnc(-c2ccccc2Br)o1)Nc1nncs1 | -57.9 |
| Nc1c(C(=O)NCc2ccco2)nnn1-c1ccccc1 | 2.52 |
| O=C(CN1CCN(C(=O)c2ccccc2)CC1)Nc1cc(S(=O)(=O)N2CCCC2)ccc1Cl | -32.8 |
| COc1cccc(CC2(CO)CCCN(Cc3nc(-c4cccs4)oc3C)C2)c1 (stereo not shown) | -64.5 |
| Cc1cc(C)c2cc(C#N)c(NCCCNC(=O)CCC(=O)O)nc2c1 | 12.2 |
| CCN(CC)C(=O)CSc1nnc([C@H](CCSC)NC(=O)OC(C)(C)C)o1 | -8.26 |
| COc1ccc(C(=O)NCCc2nnc3ccc(SCC(=O)Nc4cc(C)on4)nn23)cc1 | 4.8 |
| O=C(Nc1ccccc1N1CCCC1)c1ccco1 | 6.36 |
| Cc1cc(C(=O)Nc2ccccc2N2CCOCC2)c2ccccc2n1 | -15.5 |
| CCNCc1ccc(OCc2ccccc2F)c(OC)c1.Cl | -11 |
| Cc1ccc(NS(=O)(=O)c2cccc(C(=O)NCC(c3ccco3)N3CCCC3)c2)cc1 (stereo not shown) | -47.4 |
| Cc1cccnc1NC(=O)c1cccc(S(=O)(=O)N2CCCC2)c1 | -8.13 |
| O=C(c1ccccc1Br)N1CCN(c2ccc([N+](=O)[O-])c(N3CCOCC3)c2)CC1 | -11.5 |
| CCCc1nnc(NC(=O)c2c(O)c3cccc4c3n(c2=O)CCC4)s1 | -2.48 |
| CCCN1C(=O)c2cc(C(=O)NC3CCCC3)ccc2C1O (stereo not shown) | -2.01 |
| Cn1c(-c2cccc([N+](=O)[O-])c2)cnc1NCc1ccc(C#N)cc1.O=C(O)C(=O)O | -75 |
| C=CCc1ccccc1OCC(O)CN1CCN(c2ccc(OC)cc2)CC1.Cl (stereo not shown) | -66.5 |
| O=C(NCC(c1ccco1)N1CCCC1)c1cn(Cc2ccccc2)nc1-c1ccccc1 (stereo not shown) | -58.5 |
| O=C(OCC(=O)N1CCN(c2ccccc2)CC1)c1ccccc1[N+](=O)[O-] | -28.8 |
| COc1ccc(OCC(O)CN2CCN(Cc3ccc4c(c3)OCO4)CC2)cc1.Cl (stereo not shown) | -47.4 |
| FC(F)Sc1ccc(-n2cc(-c3ccccc3)[n+]3c2CCC3)cc1.[Br-] | -77.9 |
| CCOC(=O)[C@@H]1[C@H]2COc3ccc(Br)cc3[C@H]2N2C(=O)N(c3ccc(C)cc3)C(=O)[C@]12C | -4.14 |
| CCOC(=O)c1[nH]c2ccccc2c1NC(C)=O | -3.18 |

| Structure (SMILES) | hERG current change (%, negative = inhibition) at 10uM [%] |
| --- | --- |
| OCc1nc2ccccc2n1Cc1ccc(Cl)cc1 | 8.87 |
| O=c1[nH]c2ccc(Cl)cc2c(-c2ccccc2)c1N1CCN(c2ccccn2)CC1 | 6.61 |
| CC1(C)S[C@@H]2[C@H](NC(=O)COc3ccccc3)C(=O)N2C1C(=O)OCc1ccccc1 (stereo partly shown) | -48.1 |
| CCOc1ccccc1CNC(=O)c1ccc(NC(=O)C2=CSCCO2)cc1 | 7.72 |
| Cc1nc(CN2CCN(Cc3nc(C(c4ccccc4)c4ccccc4)no3)CC2)cs1 | -45.5 |
| Clc1ccc(-c2cn3nc4c(nc3n2)CCCC4)cc1 | -15.3 |
| Cc1ccc(S(=O)(=O)Nc2cccc3cccnc23)cc1 | -12.1 |
| Cc1cc(C)nc(/N=C(\N)Nc2cccc([N+](=O)[O-])c2)n1 | -28.7 |
| COc1ccc(C/C(N)=N/OC(=O)c2cccs2)cc1 | 12.8 |
| NC(=O)CSc1nnnn1-c1ccccc1Cl | 6.07 |
| COc1ccc(OC)c(S(=O)(=O)N2CCC(C(=O)NCc3ccc4c(c3)OCO4)CC2)c1 | -3.84 |
| O=C(COc1ccc(Cl)cc1)NCC(=O)N/N=C/c1cccs1 | 12 |
| COCCNC(=O)C1CCN(S(=O)(=O)c2c(C)noc2/C=C/c2cccs2)CC1 | -34.7 |
| COc1ccc(C(=O)NC2CCN(CC(=O)NCc3cccc(OC)c3)CC2)cc1 | -19.9 |
| COc1cc(C(=S)N2CCCC2)ccc1O | 18.6 |
| O=C(Nc1ccc(Cl)cc1)Nc1nc(-c2ccccc2)cs1 | 11.3 |
| CN(CC(=O)NCCc1ccccn1)S(=O)(=O)c1ccc(Cl)cc1 | -17 |
| Cc1cccc(CNc2ncc(-c3cccc([N+](=O)[O-])c3)n2C)c1.O=C(O)C(=O)O | -71.1 |
| O=C(CN1CCOCC1)Nc1cc([N+](=O)[O-])ccc1Cl | -17 |
| CCC1CCCCN1CCCNC(=O)c1ccc(N2CCOCC2)c(NS(=O)(=O)c2ccc(OC)cc2)c1 (stereo not shown) | -57.6 |
| COc1cccc(NC(=O)c2ccc(-c3ccccc3[N+](=O)[O-])o2)c1 | -46.1 |
| O=c1c2[nH]c3cccc(Cl)c3c2ncn1CC1CCCO1 (stereo not shown) | -9.51 |
| C=C(C)CNc1cc(S(=O)(=O)N2CCOCC2)ccc1Oc1ccccc1 | -21.3 |
| COC(=O)CCSCC(=O)Nc1cc(C)on1 | -14.4 |
| COc1ccc(CCNC(=O)CN(c2ccccc2)S(C)(=O)=O)cc1OC | -8.06 |
| COCC1CCN(C(=O)c2ccc3oc(Cc4ccccc4)nc3c2)C1 (stereo not shown) | -0.23 |
| O=C(NCCCN1CCOCC1)c1csc2c1CCCC2 | -7.57 |
